In PubChem BioAssay (EPA / NIEHS) one finds AC50 and outcome data, which are given here for 3 compounds.

Assay [1] concerns the target Myc proto-oncogene protein (Homo sapiens) (UniProt P01106). Description: ATG_Myc_CIS: Attagene CIS-FACTORIAL HepG2 Assay for human Myelocytomatosis (Myc) Proto-Oncogene Transcription Factor (AID 2282990). The conditions noted are these: HepG2, Attagene cis-reporter transcription factor activity; actives raise or lower the signal. The essentials:
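HepG2 cells transiently transfected with multiple cis-promoter-driven reporter transcription units, so endogenous TF activity is read. After 24 h compound exposure, reporter mRNA was quantified by RT-PCR, 6-FAM labelling, HpaI digestion and capillary electrophoresis; bidirectional fit versus DMSO.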

Assay [2] can be described thus: ATG_NRF2_ARE_CIS: Attagene CIS-FACTORIAL HepG2 Assay for human Nuclear Factor Erythroid 2 Related Factor 2 (NFR2) response to Antioxidant Response Elements (ARE) (AID 2282992).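 For AC50: reporter mRNA level measured by RT-PCR and capillary electrophoresis fluorescence.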 The conditions noted are these: HepG2 Attagene ARE/NRF2 reporter, transcription factor activity; actives raise or lower the signal. The essentials:
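HepG2 cells transiently transfected with multiplexed cis-element reporter constructs, 24 h after chemical dosing; reporter mRNA quantified by RT-PCR, fluorescent primer extension, HpaI digestion and capillary electrophoresis. Bidirectional fit relative to DMSO.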

Assay [3] is described as follows: ATG_Oct_MLP_CIS: Attagene CIS-FACTORIAL HepG2 Assay for human Octamer-Binding Transcription Factor (Oct) (AID 2282993). The conditions noted are these: HepG2 Attagene cis-factorial Oct reporter, mRNA; actives raise or lower the signal. The essentials:
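Readout is reporter transcript level from RT-PCR with fluorescent primer extension and capillary electrophoresis, fitted in both directions against DMSO. Transfected HepG2 reporter units report endogenous factor activity after 24 h dosing.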

Assay [4] deals with Cellular tumor antigen p53 (Homo sapiens) (UniProt P04637). In words: ATG_p53_CIS: Attagene CIS-FACTORIAL HepG2 Assay for human p53 Transcription Factor (AID 2282994). The conditions noted are these: HepG2 p53 cis-element reporter, Attagene mRNA; actives raise or lower the signal. Summed up: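 HepG2 cells transiently transfected with cis-regulated multiple reporter transcription units, dosed 24 h. Reporter mRNA measured by RT-PCR, 6-FAM primer extension, HpaI digestion and capillary electrophoresis; bidirectional fit relative to DMSO.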
Sequence of Cellular tumor antigen p53 (Homo sapiens) (P04637 whole entry, looked up): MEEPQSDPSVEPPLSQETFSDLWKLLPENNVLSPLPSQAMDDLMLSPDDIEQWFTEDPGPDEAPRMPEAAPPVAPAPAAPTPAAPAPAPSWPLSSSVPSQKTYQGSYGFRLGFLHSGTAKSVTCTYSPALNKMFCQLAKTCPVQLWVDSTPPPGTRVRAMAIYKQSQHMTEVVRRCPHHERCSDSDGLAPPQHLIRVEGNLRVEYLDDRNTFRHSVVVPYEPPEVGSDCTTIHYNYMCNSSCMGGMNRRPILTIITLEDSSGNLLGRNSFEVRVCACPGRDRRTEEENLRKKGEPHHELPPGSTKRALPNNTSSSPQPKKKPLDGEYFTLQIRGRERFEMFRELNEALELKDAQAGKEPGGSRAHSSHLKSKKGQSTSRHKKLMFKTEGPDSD

The nature of assay [5]: BSK_3C_TissueFactor: BioMAP Diversity Plus: 3C Assay for Tissue Factor Biomarker Activity (AID 2282997). The conditions noted are these: BioMAP 3C HUVEC, tissue factor biomarker readout; actives raise or lower the signal. Summed up: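 Human vascular primary cells (umbilical vein endothelium) received test chemical; Tissue Factor was determined by ELISA at 24 h, and both gain and loss of signal versus DMSO were fitted.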

A short description of assay [6]: BSK_3C_VCAM1: BioMAP Diversity Plus: 3C Assay for Vascular cell adhesion molecule 1 (VCAM1) Biomarker Activity (AID 2282999). The conditions noted are these: BioMAP 3C HUVEC, VCAM1 ELISA, cytokine-stimulated; actives raise or lower the signal. The essentials: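 Human umbilical vein endothelial cells were dosed with compound for 24 h, after which cell-surface VCAM-1 was quantified by ELISA. Bidirectional curve fitting used DMSO as negative control and activity baseline.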
For orientation: An ELISA detects its analyte on a solid surface through an enzyme-linked reagent.

A short description of assay [7]: BSK_4H_Eotaxin3: BioMAP Diversity Plus: 4H Assay for Eotaxin 3 Biomarker Activity (AID 2283000).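 For outcome: CCL26 protein level quantified by ELISA in parallel with SRB cytotoxicity check.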 The conditions noted are these: primary human endothelial cells (HUVEC); actives raise or lower the signal. The essentials:
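Readout is Eotaxin-3 (CCL26) level by ELISA in primary human umbilical vein endothelial cells harvested 24 h after chemical exposure; activity fitted in both directions against DMSO control.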

For assay [8], the target named is human Peroxisome Proliferator-activated Receptor alpha (PPARa), PPARA (gene 5465) (UniProt Q07869). Description: ATG_PPARa_TRANS: Attagene TRANS-FACTORIAL HepG2 Assay for human Peroxisome Proliferator-activated Receptor alpha (PPARa) (AID 2283001; active = hit-call score of the fitted dose curve at least 0.9, where 1 is the maximum). The essentials:
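HepG2 cells transiently transfected with multiplexed GAL4-UAS reporter units and chimeric NR-Gal4 constructs were dosed for 24 h. Reporter mRNA was measured by RT-PCR with fluorescent labelling and capillary electrophoresis; gain of signal fitted against DMSO.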

For assay [9], the target named is human Peroxisome Proliferator-activated Receptor delta (PPARd), PPARD (gene 5467) (UniProt Q03181). In words: ATG_PPARd_TRANS: Attagene TRANS-FACTORIAL HepG2 Assay for human Peroxisome Proliferator-activated Receptor delta (PPARd) (AID 2283002; active = hit-call score of the fitted dose curve at least 0.9, where 1 is the maximum). Summed up: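 HepG2 cells transiently transfected with multiplexed GAL4-UAS reporter units and exogenous chimeric NR-Gal4 proteins; 24 h compound exposure. Reporter mRNA measured by RT-PCR, 6-FAM labelling, HpaI digestion and capillary electrophoresis; gain of signal versus DMSO.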
Sequence of human Peroxisome Proliferator-activated Receptor delta (PPARd), PPARD (gene 5467) (Q03181 whole entry, looked up, the tested form may be a part): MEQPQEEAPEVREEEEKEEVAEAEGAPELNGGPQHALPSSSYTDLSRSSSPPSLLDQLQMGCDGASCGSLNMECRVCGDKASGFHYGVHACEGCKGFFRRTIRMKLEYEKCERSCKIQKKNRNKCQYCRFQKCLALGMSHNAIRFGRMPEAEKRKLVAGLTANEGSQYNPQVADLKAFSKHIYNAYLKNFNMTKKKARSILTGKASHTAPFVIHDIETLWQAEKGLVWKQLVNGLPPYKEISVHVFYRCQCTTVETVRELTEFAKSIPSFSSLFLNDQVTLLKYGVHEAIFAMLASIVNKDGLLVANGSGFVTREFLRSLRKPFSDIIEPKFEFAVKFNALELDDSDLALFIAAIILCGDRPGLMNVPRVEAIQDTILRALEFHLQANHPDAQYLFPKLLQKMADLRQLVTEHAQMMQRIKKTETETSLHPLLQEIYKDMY

Read-out in assay [10]: Intercellular Adhesion Molecule 1 (ICAM1), ICAM1 (gene 3383)
In words: BSK_3C_ICAM1: BioMAP Diversity Plus: 3C Assay for Intercellular Adhesion Molecule 1 (ICAM1) Biomarker Activity (AID 2283003). The conditions noted are these: primary human endothelial cells (HUVEC); actives raise or lower the signal. Summed up: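 Human vascular endothelial primary cells, 3C conditions, 24 h treatment. ICAM-1 by ELISA.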

Assay [11] in a line: BSK_3C_Proliferation: Cell Proliferation Assessment in the BioMAP Diversity Plus: 3C Assay (AID 2283006).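 For AC50: potency may reflect either rise or fall in cell number versus DMSO.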 The conditions noted are these: primary human endothelial cells (HUVEC). The essentials:
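Proliferation of human vascular endothelial primary cells after 48 h dosing, quantified as SRB-stained protein at 560 nm relative to DMSO.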

For assay [12], the target named is Peroxisome proliferator-activated receptor gamma (Homo sapiens) (UniProt P37231). Description: ATG_PPARg_TRANS: Attagene TRANS-FACTORIAL HepG2 Assay for human Peroxisome Proliferator-activated Receptor-gamma (PPARg) (AID 2283007; active = hit-call score of the fitted dose curve at least 0.9, where 1 is the maximum). Summed up:
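Transient transfection of HepG2 with GAL4-UAS-driven reporter units; chemical dosing 24 h; total RNA → oligo(dT) RT → PCR with reporter primers → 6-FAM primer extension → HpaI digest 2 h 37 C → capillary electrophoresis. Positive direction vs DMSO.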

The target in assay [13] is Nuclear receptor subfamily 1 group I member 2 (Homo sapiens) (UniProt O75469). Description: ATG_PXR_TRANS: Attagene TRANS-FACTORIAL HepG2 Assay for human Pregnane X Receptor (PXR) (AID 2283008; active = hit-call score of the fitted dose curve at least 0.9, where 1 is the maximum). The essentials:
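HepG2 cells transiently transfected with GAL4-UAS reporter units and PXR-Gal4 chimera, exposed 24 h. Reporter mRNA quantified by RT-PCR, fluorescent labelling, HpaI digestion and capillary electrophoresis; gain of signal vs DMSO.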

Assay [14] concerns the target human RAR-related Orphan Receptor gamma (RORg), RORC (gene 6097) (UniProt P51449). Description: ATG_RORg_TRANS: Attagene TRANS-FACTORIAL HepG2 Assay for human RAR-related Orphan Receptor gamma (RORg) (AID 2283011; active = hit-call score of the fitted dose curve at least 0.9, where 1 is the maximum). Summed up:
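Transient MRTU transfection of HepG2 (TRANS format, exogenous NR-Gal4 chimera). 24 h dosing. Total RNA → oligo(dT) RT → PCR → 6-FAM labelling → HpaI cut → CE. Gain vs DMSO.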

Assay [15] can be described thus: ATG_NF_kB_CIS: Attagene CIS-FACTORIAL HepG2 Assay for human Nuclear Factor Kappa B (NF-kB) (AID 2282991). The conditions noted are these: HepG2 Attagene cis-factorial NF-kB reporter mRNA; actives raise or lower the signal. Summed up: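 Transient MRTU transfection of human HepG2 liver cells → 24 h chemical exposure → total RNA, oligo(dT) RT → PCR, 6-FAM primer extension, HpaI digest 2 h 37 C → CE fragment analysis. Bidirectional fitting, DMSO negative control.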

The target of assay [16] is human Retinoic Acid Receptor beta (RARb), RARB (gene 5915) (UniProt P10826). In words: ATG_RARb_TRANS: Attagene TRANS-FACTORIAL HepG2 Assay for human Retinoic Acid Receptor beta (AID 2283004; active = hit-call score of the fitted dose curve at least 0.9, where 1 is the maximum). The essentials: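 Readout is reporter mRNA induction: RNA reverse-transcribed, PCR-amplified, FAM-labelled, HpaI-cut and resolved by capillary electrophoresis. Transiently transfected HepG2 cells carrying exogenous NR–Gal4 chimeras were dosed for 24 h; activity fitted upward relative to DMSO.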
Sequence of human Retinoic Acid Receptor beta (RARb), RARB (gene 5915) (P10826 whole entry, looked up, the tested form may be a part): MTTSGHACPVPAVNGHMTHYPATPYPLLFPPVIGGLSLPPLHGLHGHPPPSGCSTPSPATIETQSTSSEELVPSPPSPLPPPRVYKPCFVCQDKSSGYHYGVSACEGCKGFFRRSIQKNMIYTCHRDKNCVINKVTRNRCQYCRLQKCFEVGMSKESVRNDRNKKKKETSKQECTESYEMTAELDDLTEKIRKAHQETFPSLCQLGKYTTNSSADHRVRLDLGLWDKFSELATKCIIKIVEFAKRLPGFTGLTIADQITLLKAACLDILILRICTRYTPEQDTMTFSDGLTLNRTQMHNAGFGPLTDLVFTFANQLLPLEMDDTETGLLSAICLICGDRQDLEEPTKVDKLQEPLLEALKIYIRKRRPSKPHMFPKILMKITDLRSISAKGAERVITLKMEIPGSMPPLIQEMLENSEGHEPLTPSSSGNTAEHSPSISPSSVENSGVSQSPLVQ

Assay [17] deals with Retinoic acid receptor alpha (Homo sapiens) (UniProt P10276). In words: ATG_RARa_TRANS: Attagene TRANS-FACTORIAL HepG2 Assay for human Retinoic Acid Receptor alpha (RARa) (AID 2283005; active = hit-call score of the fitted dose curve at least 0.9, where 1 is the maximum). The essentials:
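HepG2 cells transiently transfected with multiple reporter units expressing chimeric RARα-GAL4 fusion, with GAL4-UAS-driven reporters. After 24 h compound exposure, reporter mRNA induction quantified by RT-PCR and capillary electrophoresis with fluorescent labeling; gain-of-signal fitted relative to DMSO control.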

Assay [18] concerns the target human RAR-related Orphan Receptor beta (RORb), RORB (gene 6096) (UniProt Q92753). In words: ATG_RORb_TRANS: Attagene TRANS-FACTORIAL HepG2 Assay for human RAR-related Orphan Receptor beta (RORb) (AID 2283010; active = hit-call score of the fitted dose curve at least 0.9, where 1 is the maximum). Summed up: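 In this TRANS-format test, human HepG2 cells express chimeric NR-Gal4 fusion proteins driving GAL4-UAS reporters. After 24 h dosing, reporter transcripts are measured by fluorescent RT-PCR/capillary electrophoresis, with DMSO as negative control.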

The target in assay [19] is human Retinoic Acid Receptor gamma (RARg), RARG (gene 5916) (UniProt P13631). Description: ATG_RARg_TRANS: Attagene TRANS-FACTORIAL HepG2 Assay for human Retinoic Acid Receptor gamma (RARg) (AID 2283009; active = hit-call score of the fitted dose curve at least 0.9, where 1 is the maximum). Summed up: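 HepG2, RARg-GAL4 TRANS system, 24 h exposure; reporter mRNA by RT-PCR + CE fluorescence; increase over DMSO.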
Sequence of human Retinoic Acid Receptor gamma (RARg), RARG (gene 5916) (P13631 whole entry, looked up, the tested form may be a part): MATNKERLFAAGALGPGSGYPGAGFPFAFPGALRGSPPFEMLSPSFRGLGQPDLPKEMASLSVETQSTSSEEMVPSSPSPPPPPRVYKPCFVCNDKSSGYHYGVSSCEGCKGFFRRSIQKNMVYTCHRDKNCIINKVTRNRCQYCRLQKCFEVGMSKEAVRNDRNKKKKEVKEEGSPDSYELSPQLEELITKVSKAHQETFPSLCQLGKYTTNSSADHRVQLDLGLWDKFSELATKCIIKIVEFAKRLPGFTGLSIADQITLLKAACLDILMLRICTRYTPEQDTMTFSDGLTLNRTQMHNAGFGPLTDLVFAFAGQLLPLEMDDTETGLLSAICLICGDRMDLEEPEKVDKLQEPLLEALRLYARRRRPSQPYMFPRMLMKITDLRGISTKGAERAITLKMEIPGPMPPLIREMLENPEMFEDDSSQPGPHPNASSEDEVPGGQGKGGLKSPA

Values joined by “and” are separate entries in the source; they are usually repeats but may differ in a detail not shown here. Equal entries are not always repeated. Results filed as inconclusive are left out. More than one record can exist for a structure, and the calls need not agree. Active and inactive are the calls of the source. Rule for the calls, unless noted: active = hit-call score of the fitted dose curve at least 0.9, where 1 is the maximum; inactive = score below 0.9.

Sequence of human RAR-related Orphan Receptor beta (RORb), RORB (gene 6096) (Q92753 whole entry, looked up, the tested form may be a part): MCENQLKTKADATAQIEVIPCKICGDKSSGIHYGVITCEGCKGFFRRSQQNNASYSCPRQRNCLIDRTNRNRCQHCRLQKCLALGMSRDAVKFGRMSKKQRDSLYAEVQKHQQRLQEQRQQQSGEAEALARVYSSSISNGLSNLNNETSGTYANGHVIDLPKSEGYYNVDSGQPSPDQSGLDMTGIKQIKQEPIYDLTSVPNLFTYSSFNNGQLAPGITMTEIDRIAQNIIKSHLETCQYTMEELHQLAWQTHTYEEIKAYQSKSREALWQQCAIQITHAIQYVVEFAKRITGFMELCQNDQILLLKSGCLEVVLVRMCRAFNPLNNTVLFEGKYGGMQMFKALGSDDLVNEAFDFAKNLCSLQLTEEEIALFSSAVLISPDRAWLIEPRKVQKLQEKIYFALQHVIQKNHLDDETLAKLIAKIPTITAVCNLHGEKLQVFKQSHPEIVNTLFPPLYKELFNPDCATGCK
Sequence of human Peroxisome Proliferator-activated Receptor alpha (PPARa), PPARA (gene 5465) (Q07869 whole entry, looked up, the tested form may be a part): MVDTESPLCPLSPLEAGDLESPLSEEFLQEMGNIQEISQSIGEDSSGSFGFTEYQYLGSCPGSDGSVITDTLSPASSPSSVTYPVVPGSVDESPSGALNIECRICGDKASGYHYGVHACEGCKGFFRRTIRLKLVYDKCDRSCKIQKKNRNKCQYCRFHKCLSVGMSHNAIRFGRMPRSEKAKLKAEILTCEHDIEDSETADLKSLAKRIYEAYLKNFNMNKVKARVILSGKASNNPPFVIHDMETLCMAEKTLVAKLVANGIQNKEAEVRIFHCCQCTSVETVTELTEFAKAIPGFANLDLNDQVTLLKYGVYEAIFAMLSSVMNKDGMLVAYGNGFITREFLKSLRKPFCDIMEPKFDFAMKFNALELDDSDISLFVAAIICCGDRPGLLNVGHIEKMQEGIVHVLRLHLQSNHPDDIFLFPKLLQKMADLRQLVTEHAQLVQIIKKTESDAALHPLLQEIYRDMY
Sequence of Peroxisome proliferator-activated receptor gamma (Homo sapiens) (P37231 whole entry, looked up, the tested form may be a part): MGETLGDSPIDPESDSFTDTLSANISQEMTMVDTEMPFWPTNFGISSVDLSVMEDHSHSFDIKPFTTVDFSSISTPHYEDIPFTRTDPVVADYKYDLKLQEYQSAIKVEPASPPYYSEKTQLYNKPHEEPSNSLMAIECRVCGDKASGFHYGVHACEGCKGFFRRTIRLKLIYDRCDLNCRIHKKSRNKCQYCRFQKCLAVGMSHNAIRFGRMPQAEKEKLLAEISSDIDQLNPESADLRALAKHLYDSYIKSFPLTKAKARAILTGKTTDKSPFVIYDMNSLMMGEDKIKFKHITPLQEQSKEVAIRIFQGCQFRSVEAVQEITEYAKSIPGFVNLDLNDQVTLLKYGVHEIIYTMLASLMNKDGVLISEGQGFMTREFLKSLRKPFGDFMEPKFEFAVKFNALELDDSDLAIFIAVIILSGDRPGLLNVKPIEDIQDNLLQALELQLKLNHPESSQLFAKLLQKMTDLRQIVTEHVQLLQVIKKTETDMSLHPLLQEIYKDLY
Sequence of Retinoic acid receptor alpha (Homo sapiens) (P10276 whole entry, looked up, the tested form may be a part): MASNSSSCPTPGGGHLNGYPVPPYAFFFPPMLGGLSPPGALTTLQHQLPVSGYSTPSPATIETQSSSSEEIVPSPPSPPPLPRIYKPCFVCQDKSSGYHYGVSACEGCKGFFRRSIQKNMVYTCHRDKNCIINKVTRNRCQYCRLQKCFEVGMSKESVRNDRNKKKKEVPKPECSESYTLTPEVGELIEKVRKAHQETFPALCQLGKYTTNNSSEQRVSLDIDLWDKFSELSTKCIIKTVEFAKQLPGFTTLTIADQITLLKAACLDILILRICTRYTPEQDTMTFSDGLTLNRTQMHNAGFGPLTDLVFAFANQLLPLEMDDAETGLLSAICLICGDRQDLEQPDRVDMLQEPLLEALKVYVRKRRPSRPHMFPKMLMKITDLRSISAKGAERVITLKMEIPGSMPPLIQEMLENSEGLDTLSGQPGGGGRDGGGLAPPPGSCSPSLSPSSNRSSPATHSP
Sequence of Myc proto-oncogene protein (Homo sapiens) (P01106 whole entry, looked up): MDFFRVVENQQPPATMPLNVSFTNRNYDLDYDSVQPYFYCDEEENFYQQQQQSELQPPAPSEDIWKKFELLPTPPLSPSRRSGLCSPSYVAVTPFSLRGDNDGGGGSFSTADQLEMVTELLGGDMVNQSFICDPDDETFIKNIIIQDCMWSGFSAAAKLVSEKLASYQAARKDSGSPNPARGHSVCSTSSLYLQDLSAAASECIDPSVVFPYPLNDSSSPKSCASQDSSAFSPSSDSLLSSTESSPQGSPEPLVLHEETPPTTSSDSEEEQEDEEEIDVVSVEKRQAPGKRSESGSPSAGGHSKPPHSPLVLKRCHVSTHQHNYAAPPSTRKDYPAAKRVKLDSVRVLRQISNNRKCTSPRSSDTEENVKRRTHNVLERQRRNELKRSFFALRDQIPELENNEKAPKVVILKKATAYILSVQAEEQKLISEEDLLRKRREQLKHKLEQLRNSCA
Sequence of Nuclear receptor subfamily 1 group I member 2 (Homo sapiens) (O75469 whole entry, looked up, the tested form may be a part): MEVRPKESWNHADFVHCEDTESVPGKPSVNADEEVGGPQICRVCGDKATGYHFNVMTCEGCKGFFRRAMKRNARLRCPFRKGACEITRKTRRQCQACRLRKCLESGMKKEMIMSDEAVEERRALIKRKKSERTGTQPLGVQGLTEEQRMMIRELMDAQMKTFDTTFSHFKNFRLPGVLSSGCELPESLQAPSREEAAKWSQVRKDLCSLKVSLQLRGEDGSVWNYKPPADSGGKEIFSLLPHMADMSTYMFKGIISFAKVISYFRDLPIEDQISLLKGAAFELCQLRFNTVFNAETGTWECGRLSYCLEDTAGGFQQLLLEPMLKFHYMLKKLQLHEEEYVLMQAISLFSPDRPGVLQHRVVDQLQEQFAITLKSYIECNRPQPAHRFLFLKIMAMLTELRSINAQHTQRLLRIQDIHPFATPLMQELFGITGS

Turning to `CC(=O)S[C@@H]1CC2=CC(=O)CC[C@]2(C)[C@H]2CC[C@@]3(C)[C@@H](CC[C@@]34CCC(=O)O4)[C@H]12`, the AC50 in [1] was 7.76 µM (active); in assay [2] it was 100 µM (active); in assay [3], 15 µM (active); in [4], 27.6 µM (active) [middle of 4 runs]; in assay [5], 16.1 µM (active); in assay [6], 29.5 µM (active). In addition, the values for the AC50 in assay [7] and in [11] were 36.5 µM (active) and 28 µM (active), respectively. For the same compound, the result in assay [1], in assay [2], in [3], in [4], in [8] and in assay [9] was inactive. Moreover, the result in [10], in assay [12], in assay [13] and in assay [14] was inactive.

For `CCNc1nc(N)nc(Cl)n1`, the compound was classed as inactive in [1], in assay [15], in [2], in assay [3], in assay [4] and in [6]. In addition, the result in assay [7], in assay [8], in [9], in assay [10], in assay [16] and in assay [17] was inactive. For the same compound, the outcome in assay [11], in assay [13] and in assay [18] was inactive.

For `CC(C)(c1ccc(O)cc1)c1ccc(O)cc1`, the AC50 in assay [1] was 2.29 µM (active); in [15], 56.9 µM (active); in assay [4], 86.2 µM (active) and 100 µM (active) and 133 µM (active); in [11] it was 27.4 µM (active); in assay [12], 14.2 µM (active) and 18.3 µM (active) and 25.8 µM (active). Also, the compound was classed as inactive in assay [1], in [15], in assay [2], in [3], in [4] and in [6]. The outcome in assay [7], in assay [8], in [9], in assay [10], in [16] and in assay [17] was inactive. For the same compound, the result in assay [11], in [12], in assay [13], in assay [19] and in assay [18] was inactive.

As usually defined, the AC50 is the midpoint of the concentration-response curve, whichever way the signal moves.
